Screening results from PubChem.
rCAG binder: binds r(CAG) RNA repeats; r(CAG) RNA repeat, TO-PRO-1 dye displacement fluorescence; inhibition, % at 3 µM; actives 1.3% (n = 370,000); AID 651821;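 active means inhibition above the plate cutoff, the mean of all test compounds on that plate plus 3 SD, cut at about 35% in these data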;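 further: higher means more dye released from RNA so lower well fluorescence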
MsrA act: activators of bovine methionine sulfoxide reductase A | purified bovine MsrA, absorbance read-out | actives 0.3% (n = 360,000) | AID 602163 | activation, % at 10.6 µM; in the data active means activation above about 7.5%
sPLA2-III inh: Blocks human group III sPLA2 activity; inhibition, % at 12.2 µM; actives 0.56% (n = 370,000); QFRET BODIPY PC-A2 liposome hydrolysis, fluorescence; AID 743126; Q9NZ20;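 active means inhibition above mean plus 3 SD of compounds lying within the high and low control bounds, cut at about 19% in these data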
Target sequence (Q9NZ20 whole entry, looked up): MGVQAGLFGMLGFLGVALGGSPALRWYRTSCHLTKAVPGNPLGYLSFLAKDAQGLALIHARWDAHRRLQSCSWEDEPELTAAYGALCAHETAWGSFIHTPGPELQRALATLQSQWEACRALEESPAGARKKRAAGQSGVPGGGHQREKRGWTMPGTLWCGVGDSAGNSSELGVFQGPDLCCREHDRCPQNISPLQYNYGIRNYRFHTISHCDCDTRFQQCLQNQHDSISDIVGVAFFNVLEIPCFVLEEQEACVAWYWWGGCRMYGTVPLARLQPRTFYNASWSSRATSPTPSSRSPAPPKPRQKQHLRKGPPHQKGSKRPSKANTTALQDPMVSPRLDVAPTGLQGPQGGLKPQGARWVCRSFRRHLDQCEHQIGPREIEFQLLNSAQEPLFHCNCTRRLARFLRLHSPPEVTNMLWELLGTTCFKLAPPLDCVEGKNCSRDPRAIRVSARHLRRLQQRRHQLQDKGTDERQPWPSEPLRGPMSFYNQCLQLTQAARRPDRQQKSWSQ
PG9 Ab binder: binds the HIV-1 gp120 antibody PG9 | TR-FRET gp120-PG9 antibody binding | inhibition, % at 6.7 µM | actives 0.43% (n = 360,000) | AID 624416; in the data active means inhibition above about 8.5%
MsrA inh: bovine MsrA inhibition. purified bovine MsrA, absorbance read-out. inhibition, % at 15.5 µM. AID 651718. actives 0.75% (n = 360,000); in the data active means inhibition above about 4.5%
rCAG binder conf: r(CAG) RNA repeat binding, confirmation. AID 652065. shares compounds with rCAG binder. inhibition, % at 3 µM. TO-PRO-1 dye displacement fluorescence. actives 70% (n = 4,300);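 active means inhibition above a per-plate cutoff, the mean inhibition of sample wells plus 3 SD, cut at about 35% in these data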;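 further: loss of TO-PRO-1 fluorescence as compound displaces dye from 1x1 AA loop RNA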
DNA CAG counter: disrupts DNA CAG TO-PRO-1 complex, flagging rCAG hits; shares compounds with rCAG binder; AID 652068; d(CAG) DNA oligo TO-PRO-1 dye displacement, fluorescence; actives 94% (n = 4,300); inhibition, % at 3 µM;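 active means inhibition above its plate's cutoff, the mean test-well inhibition plus 3 SD, cut at about 4.8% in these data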;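 further: hits displace the dye from DNA and so lower well fluorescence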
DNA CAG DR: DNA CAG dye complex inhibition, dose response counter-screen | IC50, µM | AID 686960 | DNA CAG/GTC duplex TO-PRO-1 dye displacement fluorescence | shares compounds with rCAG binder | actives 20% (n = 250); in the data active means IC50 below about 10 µM
Large screens that a line does not name were inactive (follow-up assays come after a bar, where shown). The list is not random: actives were taken first. Their share in the collection is about 3.2%.

CC1(C)Oc2ccc(C(=O)N3CCCC3)cc2NC1=O	none (no result: MsrA act, PG9 Ab binder, MsrA inh)
O=C(O)c1cccc(NC(=O)c2cccc(S(=O)(=O)N3CCc4ccccc4C3)c2)c1	rCAG binder 37.0 | rCAG binder conf inactive | DNA CAG counter 4.5
NC1=NC(=O)/C(=C/c2cn(Cc3ccccc3)c3ccccc23)S1	rCAG binder 44 | rCAG binder conf inactive | DNA CAG counter 11
CCc1nnc(NS(=O)(=O)c2ccc(N3C(=O)C4CC=C(Cl)CC4C3=O)cc2)s1 (stereo not given)	rCAG binder 49 | rCAG binder conf inactive | DNA CAG counter 7.6
Cc1ccc(-n2c(SCc3nc4ccccc4[nH]3)nnc2-c2ccccn2)cc1	none (no result: MsrA act, PG9 Ab binder, MsrA inh)
CCOC(=O)C1=C(C)N=c2s/c(=C/c3ccc(OCC(=O)O)c(OC)c3)c(=O)n2C1c1ccc(Cl)cc1 (stereo not given)	rCAG binder 44 | rCAG binder conf 54 | DNA CAG counter 16
COc1ccc(-n2cc(COC(=O)NCCc3c[nH]c4ccccc34)nn2)cc1	none (no result: MsrA act, PG9 Ab binder, MsrA inh)
CCC[C@H]1[C@@H](NCc2cccs2)CC[C@@]23CCCN2C(=O)CCC[C@@H]13	none (no result: rCAG binder, MsrA act, PG9 Ab binder, MsrA inh)
O=C(Nc1ccc(S(=O)(=O)Nc2ncccn2)cc1)c1ccccc1NS(=O)(=O)c1ccc(Cl)cc1	rCAG binder 41.5 | rCAG binder conf 65.5 | DNA CAG counter 26.1
O=C(O)c1ccc(Cl)c(S(=O)(=O)Nc2ccccc2C(=O)Nc2ccc(Cl)cc2)c1	rCAG binder 45.4 | rCAG binder conf 46.3 | DNA CAG counter 17.1
CCC(C(=O)Nc1ccccc1N1CCCC1)c1ccccc1F (stereo not given)	none (no result: MsrA act, PG9 Ab binder, MsrA inh)
N#C/C(=N\Nc1ccc(S(=O)(=O)N2CCOCC2)cc1)C(N)=S	none
CCN1CCCCC(NC(C)=O)C1=O (stereo not given)	none (no result: MsrA act, PG9 Ab binder, MsrA inh)
Oc1ccc2ccccc2c1/C=C/c1ccc2c(Br)cc(Br)c(O)c2n1	rCAG binder 48 | rCAG binder conf 50 | DNA CAG counter 32
CCOC(=O)C1=C(C)N=c2s/c(=C/c3ccc(OCC(=O)O)cc3)c(=O)n2C1c1ccc(F)cc1 (stereo not given)	rCAG binder 69 | rCAG binder conf 77 | DNA CAG counter 36
O=C(NC1CCCCN(Cc2cccc(Cl)c2)C1=O)c1cccc2nsnc12 (stereo not given)	none (no result: MsrA act, PG9 Ab binder, MsrA inh)
O=C(Nc1ccccc1)OCCN1C(=O)CCC12CCC(c1ccccc1)CC2 (stereo not given)	none (no result: MsrA act, PG9 Ab binder, MsrA inh)
COc1ccc(/C(N)=N/OC(=O)Cc2cccs2)cc1	rCAG binder 47 | rCAG binder conf inactive | DNA CAG counter inactive
COc1ccccc1NS(=O)(=O)c1cc(C(=O)Nc2ccc(S(=O)(=O)Nc3onc(C)c3C)cc2)ccc1C	rCAG binder 69.8 | rCAG binder conf 78.1 | DNA CAG counter 30.4 | DNA CAG DR inactive
N#C/C(=C\c1ccc(C(=O)O)cc1)c1nc2sc3c(c2c(=O)[nH]1)CCCC3	rCAG binder 45 | rCAG binder conf 55 | DNA CAG counter 22
O=C(O)Cc1ccc(N=Nc2c(O)c(C(=O)O)cc3ccccc23)cc1	rCAG binder 87 | rCAG binder conf 58 | DNA CAG counter 23
O=C(Nc1ccccc1C(=O)O)/C(=C/c1ccc(Cl)cc1Cl)NC(=O)c1ccco1	rCAG binder 52 | rCAG binder conf inactive | DNA CAG counter 6.0
COc1cc(C=Nn2c(-c3ccccc3F)n[nH]c2=S)ccc1OCc1ccccc1	rCAG binder 53.0 (no result: MsrA act, PG9 Ab binder, MsrA inh) | rCAG binder conf 48.1 | DNA CAG counter 11.9
Cc1ccc2nc(-c3ccc(NC(=O)COCC(=O)O)cc3)sc2c1	rCAG binder 42.2, MsrA inh 4.5 | rCAG binder conf inactive | DNA CAG counter 8.3
COc1cccc(NC(=O)CN(C)C(=O)CNC(=O)c2sc3ccccc3c2Cl)c1	none
Cc1ccc(S(=O)(=O)n2ccc(-c3c(-c4ccc(Cl)cc4)noc3C)n2)cc1	none (no result: MsrA act, PG9 Ab binder, MsrA inh)
CS(=O)(=O)c1ccc2sc(NC(=O)c3cc4ccccc4o3)nc2c1	none
COc1ccc(-n2c(SCC(=O)c3ccc4ccccc4c3)nnc2-c2ccccc2)cc1	none (no result: MsrA act, PG9 Ab binder, MsrA inh)
CCOC(=O)c1c(-c2ccc(C)c(C)c2)csc1NC(=O)C1CC=CCC1C(=O)O (stereo not given)	rCAG binder 44 | rCAG binder conf 58 | DNA CAG counter 19
CCn1c(SCC(=O)N2CCCCC2C)nnc1-c1ccco1 (stereo not given)	none
O=C(O)c1cc(-c2ccco2)nc2ccccc12	none
CCCN(CCC)S(=O)(=O)c1ccc(C(=O)Nc2ccc(S(=O)(=O)Nc3nnc(CC)s3)cc2)cc1	rCAG binder 80 | rCAG binder conf 84 | DNA CAG counter 54
O=C(O)c1[nH]c2ccccc2c1C(c1c(F)cccc1Cl)c1c(C(=O)O)[nH]c2ccccc12	rCAG binder 57.4 | rCAG binder conf inactive | DNA CAG counter 8.0
CCc1nnc(NS(=O)(=O)c2ccc(NC(=O)c3cccc(OC)c3)cc2)s1	rCAG binder 39 | rCAG binder conf inactive | DNA CAG counter 5.5
O=C(Nc1ccc(S(=O)(=O)Nc2ncccn2)cc1)c1nn(Cc2ccccc2)c(=O)c2ccccc12	none
CC1(C)Nc2ccc(O)cc2-c2c1ssc2=S	none
CCn1ncc([C@@H]2C[C@H]3CN(Cc4cccc(Cl)c4)C(=O)[C@]34CCCN24)c1C	none
CS(=O)(=O)c1ccc2nc(NC(=O)c3cccc(Cl)c3)sc2c1	none
O=C(CCc1ccccc1-c1ccccc1CCNC(=O)COCc1ccccc1)NCc1ccccc1	none (no result: MsrA act, PG9 Ab binder, MsrA inh)
O=C(O)c1cccc(CSc2nc(-c3ccc(Cl)cc3)cc(C(F)(F)F)n2)c1	rCAG binder 68 | rCAG binder conf 71 | DNA CAG counter 33 | DNA CAG DR inactive
COC(=O)COc1ccc(C2Nc3c(Cl)ccc(C(=O)O)c3C3C=CCC32)cc1 (stereo not given)	rCAG binder 76.3 | rCAG binder conf 49.1 | DNA CAG counter 17.2
COC(=O)c1cc(Br)c(=O)n(-c2ccccc2OC)c1	none
COc1ccc(-n2c(SCC(=O)Nc3ccc4cn[nH]c4c3)nnc2-c2ccccc2)cc1	none (no result: MsrA act, PG9 Ab binder, MsrA inh)
Cc1ccc(C(=O)Nc2nc(-c3ccco3)c(-c3ccco3)s2)o1	rCAG binder 73 | rCAG binder conf inactive | DNA CAG counter 8.1
COc1ccc([C@@H]2CC=C(C(=O)O)[C@H](c3cccc(Cl)c3)N2S(=O)(=O)c2ccc(Cl)cc2)cc1	rCAG binder 74 | rCAG binder conf 71 | DNA CAG counter 33 | DNA CAG DR inactive
